This is an account of results in PubChem BioAssay.

The structures appear in SMILES notation.

Chain of Streptavidin (Streptomyces avidinii) (P22629 whole entry, looked up): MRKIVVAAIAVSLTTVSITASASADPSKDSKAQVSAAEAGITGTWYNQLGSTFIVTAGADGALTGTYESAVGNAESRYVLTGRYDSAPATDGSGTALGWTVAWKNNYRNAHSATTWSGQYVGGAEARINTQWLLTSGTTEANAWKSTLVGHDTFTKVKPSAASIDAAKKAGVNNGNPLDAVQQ

The test concerns the target Streptavidin (Streptomyces avidinii) (UniProt P22629). The test is described as follows: streptavidin binders on small-molecule microarray, primary screen, artefact control for SMM compound annotation, biophysical, 635/667 nm fluorescence (AID 1147).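 Also: signal reflects streptavidin binding to arrayed compounds as a control protein.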 Conditions: streptavidin binding, higher = more signal.
Take `O=C1OCC=C[C@H]2OC34C=CCN(c5ccc(Cl)cc5)C(=O)[C@H]3N(CCCCCO)C(=O)[C@@H]4[C@@H]12` (stereo not given in full): the composite z-score was -1.18.

The compound `CC(C)(C)OC(=O)CC[C@]1(C(=O)NCCN2CCOCC2)N=C(c2ccc(OCCCO)cc2)O[C@H]1c1ccccc1N=[N+]=[N-]` displayed a composite z-score of 0.615.

For the compound `COC(=O)C1(Cc2ccccc2)C=C2C(=C(c3ccccc3)C(=O)C2C)CN1` (stereo not given), the composite z-score amounted to 0.509.

In turn, `COc1cc(CO)cc(I)c1O[C@H]1C=C(C(=O)NCCO)C[C@@H](N(CC2CCCCC2)C(=O)c2ccc(C(F)(F)F)cc2)[C@@H]1O` came in with a composite z-score of -0.0411.

The compound `COc1ccc([Si](C)(C)[C@H]2[C@H](CCn3cc(CCO)nn3)O[C@@]3(C(=O)N(Cc4ccc(N5C(=O)c6cccc7cccc5c67)cc4)c4ccccc43)[C@@H]2C)cc1` had a composite z-score of 0.798.

Compound `CC=CC(O)C1C=CC2C(=O)N(C)C(=O)C2N1Nc1ccc([N+](=O)[O-])cc1[N+](=O)[O-]` (stereo not given) displayed a composite z-score of -0.118.

Consider `COCCCNC(=O)[C@]1(Cc2ccccc2N=[N+]=[N-])N=C(c2ccc(OCCCO)cc2)O[C@@H]1c1ccccc1N=[N+]=[N-]`, for which the composite z-score is 1.25.

`[N-]=[N+]=NCc1ccccc1C[C@@]1(C(N)=O)N=C(c2ccc(OCCCO)cc2)O[C@@H]1c1ccccc1CN=[N+]=[N-]` displayed a composite z-score of 1.13.

Compound `O=C1NC(=O)C2C1C=CC(C(O)c1ccc3c(c1)OCO3)N2Nc1ccccn1` (stereo not given) displayed a composite z-score of 0.501.

`O=C1C[C@]2(c3ccc([N+](=O)[O-])cc3)C(=O)N(Cc3ccccc3)c3cc(CO)ccc3[C@H]2N1CC12CC3CC(CC(C3)C1)C2` had a composite z-score of -1.04.

As for `COc1cc2c(cc1OC)CN(C(=O)[C@H]1[C@@H]3C(=O)O[C@@H](c4ccccc4)[C@@H](c4ccccc4)N3[C@@H](c3ccc(OCCO)cc3)[C@]13C(=O)Nc1ccc(C#CCCO)cc13)CC2`, the composite z-score turned out to be 1.31.

With `CC(C)NC(=O)[C@@]1(C)c2ccccc2C(=O)N(C(C)C)[C@H]1c1ccc(CO)cc1`, the composite z-score is -1.35.

Compound `C=CCC(OC(C)=O)[C@@H]1[C@@H](N(Cc2cc3ccccc3o2)C(=O)Cc2ccc(F)cc2)c2cc(OCCCO)ccc2N1C(=O)c1ccc2ccccc2n1` (stereo not given in full) came in with a composite z-score of 0.0443.

`O=C1O[C@@H](c2ccccc2)[C@@H](c2ccccc2)N2[C@@H](c3ccc(O)cc3)[C@]3(C(=O)Nc4ccc(C#CCCO)cc43)[C@@H](C(=O)Nc3nc4ccccc4s3)[C@H]12` had a composite z-score of 0.103.

For the compound `C=C(CCCC)/C(=C/C[C@@H](OC(C)=O)c1ccc(CO)o1)c1cc(C(=O)OC)ccc1OC`, the composite z-score was 0.498.

In turn, `O=C1OC[C@@H](c2ccccc2)N2CC(/C=C/c3ccccc3)=CC12` (stereo not given in full) displayed a composite z-score of -0.274.

In the case of `CCOC(=O)[C@H]1C/C=C/C[C@H](C(=O)OCC)C(=O)O[C@H]2[C@@H](OC)O[C@H](CO)[C@@H](OC(=O)CCc3ccccc3)[C@@H]2OC1=O`, the composite z-score is -0.345.

Regarding `[N-]=[N+]=Nc1ccccc1C[C@@]1(C(=O)O)N=C(c2ccc(OCCCO)cc2)O[C@@H]1c1ccccc1`, the composite z-score amounted to 1.48.

With `CC(C)(C)N1CC=CC23O[C@@H]4C=CCOC(=O)[C@@H]4[C@H]2C(=O)N(CCCO)[C@@H]3C1=O` (stereo not given in full), the composite z-score was -1.48.

In turn, `COC1(C)CN(Cc2ccccc2Br)[C@H](/C=C/c2ccccc2)[C@H](Cc2ccccc2)O1` (stereo not given in full) gave a composite z-score of -0.332.

The compound `O=C(N1CCCCC1)[C@@]1(Cc2ccccc2)COC(c2ccc(OCCCO)cc2)=N1` returned a composite z-score of 0.85.

`COC(=O)[C@@]1(Cc2ccc(F)cc2)[C@H]2c3cc(C(=O)N4CCCC4)n(CCc4c[nH]c5ccc(OC)cc45)c3C[C@H]2CN1C(=O)c1ccccc1`: the composite z-score was 1.53.

For the compound `[N-]=[N+]=Nc1ccccc1[C@@H]1OC(c2ccc(OCCCO)cc2)=N[C@]1(CCS(=O)(=O)c1ccccc1)C(=O)NCCN1CCOCC1`, the composite z-score turned out to be 0.637.

Regarding `CN1C(=O)C2C=CC(C(O)c3c(F)cccc3Cl)N(Nc3ccccc3)C2C1=O` (stereo not given), the composite z-score was 1.53.

Take `COC(=O)[C@@]1(Cc2ccccc2)[C@H]2c3cc(C(=O)N4CCCC4)[nH]c3C[C@H]2CN1C(=O)c1ccccc1`: the composite z-score came out at 0.255.

The compound `NCCCCCCNC(=O)[C@H]1C[C@H]2C(=O)N[C@@H](Cc3ccccc3)C(=O)N2[C@H]1c1ccc(O)cc1` registered a composite z-score of 1.38.

Take `C[N+](C)(C)CCCC[C@@H]1NC(=O)[C@@H]2C[C@H](C(=O)O)[C@H](c3ccc(O)cc3)N2C1=O`: the composite z-score is -1.08.

`C=C(CCCC)C(=O)CC[C@@H](OC(=O)c1cccnc1)c1ccccc1OCCO` registered a composite z-score of -0.368.

On to `O=C1O[C@@H](c2ccccc2)[C@@H](c2ccccc2)N2[C@@H](c3ccccc3OCCO)[C@]3(C(=O)Nc4ccccc43)[C@@H](C(=O)NC[C@H](O)c3ccccc3)[C@H]12`, for which the composite z-score was -0.625.

For the compound `CC(C)(C)OC(=O)CC[C@]1(C(=O)O)N=C(c2ccc(OCCCO)cc2)O[C@H]1c1ccccc1`, the composite z-score worked out at 0.235.

`C=C(/C=C/CNS(=O)(=O)c1ccc(C)cc1)[C@H](O)[C@H]1CCCN1S(=O)(=O)c1ccccc1[N+](=O)[O-]` gave a composite z-score of 0.337.

For the compound `CCOC(=O)C1=CC[C@@H](c2ccccc2C(F)(F)F)N(S(=O)(=O)c2ccc(C)cc2)C1`, the composite z-score stood at 0.867.

In the case of `CN(C)CCCN1C(=O)[C@@]2(c3ccc([N+](=O)[O-])cc3)CC(=O)N(CC34CC5CC(CC(C5)C3)C4)[C@@H]2c2ccc(CO)cc21`, the composite z-score is -0.472.

`CN1C2C=C(CCCO)C(C3C(=O)N(C(N)=O)C(=O)C32)C1c1cccs1` (stereo not given) returned a composite z-score of 0.0783.

For the compound `CCOC(=O)C1=CC[C@@H](c2ccc([N+](=O)[O-])cc2)N(S(=O)(=O)c2ccc(C)cc2)[C@H]1c1ccccc1`, the composite z-score is 1.57.
